Screening data: PubChem, SRMLSC
Spn PMK inh – S. pneumoniae PMK inhibitors, primary screen, biochemical, mevalonate pathway, pilot trial included. purified PMK, PK/LDH-coupled NADH absorbance 340 nm. inhibition, % at 10 µM. 0.49% of 65,000 active. AID 539, 2006;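 active = top-ranked compounds by inhibition in the single 10 µM screen, taking a fixed number of the strongest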;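 also: 0% = full reaction with DMSO carrier and 100% = background rate without enzyme reaction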
DPM-DC inhibit – S. pneumoniae DPM-DC inhibitors, primary screen, biochemical, PK/LDH-coupled NADH fluorescence | diphosphomevalonate decarboxylase (Streptococcus pneumoniae D39) | purified DPM-DC | calls only at 10 µM | 0.49% of 65,000 active | AID 556, 2006;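 active = the 320 compounds with the highest percent inhibition in the single-dose primary screen, excluding strongly autofluorescent ones, cut at about 32% in these data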;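 also: kinetic rate of NADH fluorescence loss reporting ADP formed by the decarboxylase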
NADH coupling – inhibitors of PK/LDH coupling enzymes, profiling panel, artefact control, biochemical, MLSMR library | coupled PK/LDH NADH assays, four targets | IC50, µM (series often up to 10 µM), inactives show top-dose inhibition | AID 774, 2007 | 0.02% of 65,000 active;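 active = single-dose screening hits from any of four coupled enzyme assays that gave an IC50 when retested across doses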;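 also: the DPM-DC format reads NADH fluorescence rather than 340 nm absorbance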
A340 absorber – compound light absorbance at 340 nm, profiling panel, artefact control, biochemical, MLSMR library, data from PS, PMK, MK assays; compound absorbance at 340 nm, fold over control; fold change at 10 µM; 65,000 tested, under 10 active; AID 708, 2007;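 active = at 10 µM dose, initial 340 nm absorbance at least 2 fold that of control wells; inactive = change under 2 fold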;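 also: initial absorbance extrapolated from kinetic A340 decline of NADH oxidation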
Spn MK inh – S. pneumoniae MK inhibitors, primary screen, biochemical, PK/LDH-coupled NADH absorbance; mevalonate kinase [Streptococcus pneumoniae D39]; purified MK, PK/LDH-coupled NADH absorbance 340 nm; inhibition, % at 10 µM; 0.48% of 65,000 active; AID 555, 2006;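 active = ranked among the strongest by inhibition in the single 10 µM screen, a fixed top-ranked set picked for dose follow-up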
Autofluor 339 – intrinsic fluorescence of library compounds, ex339/em460 – biochemical, MLSMR library, data from DPM-DC assay, artefact control, profiling panel; AID 709, 2007; compound autofluorescence, ex339/em460 nm, NADH buffer; hits give high values; 1 = no-compound wells, NADH background; fluorescence fold increase at 10 µM; 5.5% of 65,000 active;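 active = at 10 µM, mean starting fluorescence two-fold or more over control wells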;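 also: signal is the first read of a kinetic run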
* hit, by the source's call; i = inactive; / = no result given; + = active, no number. An excerpt weighted towards active compounds, which were near 6.5% of everything screened.

SMILES | Spn PMK inh | DPM-DC inhibit | NADH coupling | A340 absorber | Spn MK inh | Autofluor 339
CCCCN(Cc1cc2cc(OC)ccc2[nH]c1=O)C(=O)c1ccccn1 | 9.0 | / | 3.0% | 1.02 | 10.0 | 2.54*
COc1ccc(CCNc2oc(-c3ccccc3OC)nc2C#N)cc1OC | 15.0 | / | 15.0% | 1.04 | 14.0 | 3.93*
CC(NC(=O)Nc1ccccc1O)(C(F)(F)F)C(F)(F)F | 3.0 | i | 3.0% | 1.02 | 5.0 | 2.58*
Cc1ccc(-c2cn3cccnc3n2)cc1NC(=O)c1c(-c2ccccc2Cl)noc1C | 10.0 | / | 5.0% | 1.03 | 0.0 | 5.22*
COC(=O)c1ccc(C2C(C(=O)Nc3ccc(C)cc3C)=C(C)Nc3ncnn32)cc1 (configuration not stated) | 6.0 | i | 3.0% | 1.03 | 3.0 | 1.06
Nc1c(S(=O)(=O)c2ccccc2)c2nc3ccccc3nc2n1/N=C/c1cccc(O)c1 | 4.0 | / | 7.0% | 1.1 | 10.0 | 3.72*
N#Cc1nc(Cc2cccc3ccccc23)oc1N1CCCCC1 | 0.0 | i | 1.0% | 1.03 | 4.0 | 1.1
CC1=C(C(=O)Nc2cc(C)ccn2)C(c2ccc(C)cc2)C2=C(CCCC2=O)N1 (configuration not stated) | 0.0 | / | 3.0% | 1.07 | 5.0 | 2.29*
O=c1[nH]cnc2nc(-c3ccccc3)c(-c3ccccc3)nc12 | 21.0 | / | 15.0% | 1.05 | 8.0 | 5.12*
COc1ccc(NC(=O)COC(=O)c2cnccn2)cc1Cl | 6.0 | i | 3.0% | 1.04 | 4.0 | 1.06
Cc1ccc(-c2cc(-c3ccc(F)cc3)nc(N)c2C#N)o1 | 12.0 | / | 9.0% | 1.08 | 5.0 | 3.7*
O=C(NCc1ccccc1)C1CCN(S(=O)(=O)c2cccc3cccnc23)CC1 | 2.0 | i | 3.0% | 0.98 | 3.0 | 1.02
CCNC(=O)Cc1ccc(NS(=O)(=O)c2ccc(F)cc2)cc1 | 0.0 | i | 0.0% | 0.99 | 0.0 | 1.09
COc1ccc(OC)c(NC(=O)C2C3CCC(O3)C2C(=O)O)c1 (configuration not stated) | 0.0 | i | 1.0% | 1.05 | 0.0 | 1.19
O=c1ccc2c(o1)/C(=C/C=C(Cl)Cl)CCC2 | 0.0 | i | 6.0% | 1.12 | 4.0 | 1.72
Cc1cccc(N2C(N)=C(C#N)C(C#N)(C#N)C2c2ccccc2)c1 (configuration not stated) | 0.0 | i | 12.0% | 1.03 | 11.0 | 2.7*
CCOC(=O)c1cn(CC)c2cc(N3CCSCC3)c(F)cc2c1=O | 12.0 | i | 17.0% | 1.07 | 9.0 | 2.86*
CNc1oc(-c2ccc(OCc3ccccc3)cc2)nc1C#N | 14.0 | i | 9.0% | 1.05 | 12.0 | 1.43
C=CCSc1nnc(NC(=O)CSc2nc3ccccc3o2)s1 | 0.0 | i | 1.0% | 1.03 | 2.0 | 1.11
c1nc2sc3c(c2c2nnnn12)CCC3 | 12.0 | / | 10.0% | 1.03 | 8.0 | 2.11*
CCOc1cccc(OCCOCCN2CCCC2)c1 | 5.0 | i | 6.0% | 1.02 | 45.0* | 1.02
Cc1ccc(S(=O)(=O)Cc2cccc(C(=O)N3CCOCC3)c2)cc1 | 0.0 | i | 2.0% | 1.02 | 1.0 | 1.09
COC(=O)c1c(S(N)(=O)=O)c2ccccc2n1C | 12.0 | / | 10.0% | 1.03 | 7.0 | 2.08*
O=C(C1CCCCC1)N1CCC(c2nc3c(nnn3Cc3ccccc3Cl)c(=O)[nH]2)CC1 | 10.0 | + | 6.0% | 1 | 9.0 | 1.1
CC(=O)n1cc(Nc2ccccc2C(=O)O)c2ccccc21 | 2.0 | / | 3.0% | 1.1 | 3.0 | 2.23*
SMILES | Spn PMK inh | DPM-DC inhibit | NADH coupling | A340 absorber | Spn MK inh | Autofluor 339
Cc1cc(N2CCOCC2)nc2ccc(NC(=O)C3CCC(C)CC3)cc12 (configuration not stated) | 3.0 | / | 1.0% | 1.03 | 1.0 | 2.32*
CCOC(=O)c1ccccc1NC1c2ccccc2C(=O)N1C1CCN(C(=O)OCC)CC1 (configuration not stated) | 0.0 | / | 1.0% | 0.99 | 5.0 | 2.43*
Cc1nc2[nH]c(=O)c3c(n2n1)NC1=C(C(=O)CC(C)(C)C1)C3c1ccccc1 (configuration not stated) | 0.0 | / | 0.0% | 1.09 | 0.0 | 3.96*
Cc1nnc(SCC(=O)Nc2nsc(-c3ccccc3)n2)s1 | 38.0* | i | 17.0% | 1.07 | 14.0 | 1.1
Cc1cccc(CN2CCN(c3ccccn3)CC2)c1 | 0.0 | i | 16.0% | 1.09 | 48.0* | 1.06
COCCCNC(=O)c1cc2c(-c3ccc(Cl)cc3)nn(C)c2s1 | 0.0 | / | 1.0% | 1.15 | 1.0 | 2.16*
c1ccc(-c2nc3cc(Oc4ccc5oc(-c6ccccn6)nc5c4)ccc3o2)nc1 | 10.0 | i | 4.0% | 1.01 | 1.0 | 1.8
COc1cccc(CNC(=O)Cn2cccc2)c1 | 7.0 | i | 4.0% | 0.98 | 6.0 | 1.04
N#Cc1nc(-c2cccs2)oc1NCc1ccccc1 | 4.0 | / | 2.0% | 1.1 | 0.0 | 2.38*
CC(O)COc1ccc(/C(=N/O)c2ccccc2)cc1 (configuration not stated) | 0.0 | + | 22.0% | 1.03 | 18.0 | 1.04
CC1(C)CC(=O)N(c2ccccc2)C1(C)O (configuration not stated) | 1.0 | i | 3.0% | 1.01 | 5.0 | 1.08
COC(=O)C1=C(N)Oc2cc(C)n(Cc3cccnc3)c(=O)c2C1c1cccc(OC)c1OC (configuration not stated) | 15.0 | i | 9.0% | 1.04 | 12.0 | 1.08
COC(=O)c1ccccc1NC(=O)c1noc2c1CC(C(C)(C)C)CC2 (configuration not stated) | 22.0 | i | 4.0% | 0.98 | 5.0 | 1.19
CN(Cc1ccccc1)S(=O)(=O)c1ccc(S(=O)(=O)N2CCN(CCC#N)CC2)cc1 | 4.0 | i | 2.0% | 0.99 | 1.0 | 1.08
Cc1cccn2cc(CCNC(=O)c3ccc(Br)o3)nc12 | 4.0 | i | 3.0% | 1.03 | 5.0 | 1.14
C=CCn1c(C(C)NC(=O)COC)nc2ccccc21 (configuration not stated) | 11.0 | i | 4.0% | 1.03 | 0.0 | 1.07
Fc1cccc2sc(Nc3nnc(-c4ccccc4)o3)nc12 | 11.0 | / | 8.0% | 1.21 | 4.0 | 4.89*
CCCCNC(=O)OCCNC(=O)NC | 11.0 | i | 4.0% | 1 | 15.0 | 1.02
COc1cc(OC)c(OC)cc1CN1CCN(c2ccccc2OC)CC1 | 0.0 | i | 14.0% | 1.11 | 43.0* | 1.13
